Source: the supplement of paper PMC11417369
± gives the standard deviation of the averaged measurements. In all, about 25,000 sequences were measured (“ln(normalized median fluorescence intensity)”: median about 7.9, highest 2% from about 11 on). Shown is part of a subset that was picked to be rich in the highest values.

tested on: PfAP2-I AP2 domain 3 (GST-tagged); test: gcPBM binding intensity (ln(normalized median fluorescence intensity)); higher = stronger DNA binding
Summary of the method: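 Probes on an Agilent 4 × 180k array were primer-extended, double-stranded and 36 bp long, taken from intergenic genomic regions, with negative controls added. GST-tagged P. falciparum DNA-binding domains from E. coli, about 25 μg on average, were applied to the array for 1 h in 1× PBS containing 1% milk, 0.2 mg/ml BSA, 0.5% salmon testes DNA and 0.03% Triton X-100. Binding intensity, obtained after Alexa488 anti-GST antibody detection and a 488 nm scan, is the highest Masliner-normalised natural-log median intensity across replicate spots of either probe orientation.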

Row | Sequence | gcPBM binding intensity (ln)
1 | ATTTTTTCTAATGGGTGTACTGAAACGTATTTTATT [XGTACX_site6573] | 8.16 ± 0.58
2 | TTACAAAAATGTGGTTGTACACAAACAAAAAAAATA [XGTACX_site8506] | 8.35 ± 0.29
3 | AATAATAATATATGTAGTACACATTTCCATTATGTT [XGTACX_site3708] | 7.75 ± 0.27
4 | AAATAAAATTATAATACATGCATACATACATATATA [TGCATGCA_site69] | 7.9 ± 0.54
5 | TAAATAAAAAAAAAAAGTACATACATACAAACATAT [XGTACX_site4427] | 7.79 ± 0.47
6 | TTCTTATTTAATGTATCACACACGAGAATAAAAAAT [CACACA_site8992] | 7.98 ± 0.48
7 | TTTTGAATTAAACAAGCATGCTTTATTTACTTCTTA [TGCATGCA_site289] | 7.59 ± 0.86
8 | CACATATATATGTGTGCATGTTGTATTATATATTTA [TGCATGCA_site632] | 8.69 ± 0.46
9 | TAATATAATATATAGGTGCAATATTAACAAAAATTT | 11 ± 0.44
10 | AGATAAGATATATACACACACATAAATACGTACAAA [CACACA_site6639] | 8.35 ± 0.16
11 | ATTCAATATTTATACACACACACTTTTAATAATTAA [CACACA_site7725] | 8.05 ± 0.55
12 | CATATATATCGTAATGCACACATGTAATTTCATAAT [CACACA_site811] | 11 ± 0.92
13 | TCACTTTTATAATATAATATTCTATATCTTATTTTT [GTGCAC_negctrl_site717] | 7.47 ± 0.47
14 | TACAAATTTATATAAAGTACAAAAAATAATAAAAAT [XGTACX_site7355] | 8.1 ± 0.52
15 | CATGCCTTTAAAAAGGTGCAAACATTTTCACAAACA | 10.4 ± 0.35
16 | TTTTTTTTTTTTTCAAGTACATATATATATATATAA [XGTACX_site2098] | 7.99 ± 0.45
17 | TATAAATATCTGAATTGTACAGGTGAAAAAAAAAAT [XGTACX_site1867] | 8.04 ± 0.62
18 | TATATGTGATAACACGCACACAAATGTATATAATTT [CACACA_site2593] | 8.1 ± 0.28
19 | CATAAAAATGGATACACACACATAATATATATATAT [CACACA_site3619] | 9.08 ± 0.11
20 | ACTAAACGAATAAATTGTACAAAGAAATATATTCAT [XGTACX_site6766] | 7.83 ± 0.54
21 | TATGGATAAATAAATACACACATAAATTTAAATATA [CACACA_site1282] | 7.57 ± 0.61
22 | TATGTATAAATATATGCACACATATATATATTTATA [CACACA_site9150] | 8.85 ± 0.26
23 | CATTATAAAAAATAAAAAAGAAATAATTGTATATGC [CACACA_negctrl_site478] | 7.77 ± 0.68

Row | Sequence | gcPBM binding intensity (ln)
24 | TTTTTATAAAATTTTATGAGCTCGGAAAAAATAAAC [GTGCAC_negctrl_site637] | 8.49 ± 0.48
25 | TATAATAATAATTATACATGCATGAATATTTATATG [TGCATGCA_site811] | 7.67 ± 0.21
26 | GAAAAAATTTTATGGTGTACTTTATTTATTTATATA [XGTACX_site6323] | 8.06 ± 0.28
27 | TATATATGTATGTATGTACACACAAAAAATGGAATA [CACACA_site9235] | 8.05 ± 0.45
28 | TTATGTTCTTTAAAACCACACACCCCCCAACCCCCC [CACACA_site8742] | 10.9 ± 0.44
29 | TATATATATATATATGTGCACATTTTATTAAAATGT | 9.87 ± 0.15
30 | GGAAATTTCAATATTTGTACATATATATATATATAT [XGTACX_site3222] | 9.56 ± 0.6
31 | ATATATATATAATTATATAAAATATATCATATGTTA [XGTACX_negctrl_site47] | 8.76 ± 0.16
32 | AATAATAAAAAAAGTGCACACACATAATATATATAT [CACACA_site9100] | 9.95 ± 0.014
33 | GAATAAATTAAAAACGCATGTATCATTACTACATAA [TGCATGCA_site111] | 7.36 ± 0.48
34 | TTTATTTTCCAAAGGGTGCACATAGTTGAAACGATA | 11.1 ± 0.44
35 | GTATATTTTATTTTATGTACATATTCATTTTTTATT [XGTACX_site561] | 8.3 ± 0.4
36 | CAGTTGTTAATTTGTGTGCACCAAATATTATACATA | 11 ± 0.33
37 | TATATATGTGTATAGAGTACACGTTTTTTTTAATAT [XGTACX_site3128] | 7.71 ± 0.38
38 | TGTAATTGTTTAAAGGGTACATATATCAGATGTCTT [XGTACX_site5877] | 7.62 ± 0.54
39 | TTTCACTACACAAATACACACAAAAATATATGTGCA [CACACA_site2632] | 7.91 ± 0.54
40 | ATAAAGAATATAAATACACACTTAAATATAGATTAT [CACACA_site7804] | 7.6 ± 0.45
41 | CTTATATATACGTGCACACATATATATAAGATATAT [CACACA_site1752] | 11.03 ± 0.11
42 | ACATACATATGTAAATGTACAAAATATCCATAGATT [XGTACX_site2782] | 7.54 ± 0.77
43 | CGAATAAATATATGTAGTACATGTTGTAGATAATTT [XGTACX_site1218] | 8.01 ± 0.48
44 | AATGTAACAACTTTTTGTACTTAAGAAATAATAAAT [XGTACX_site3310] | 7.64 ± 0.61
45 | ATATAATATTTATATGCACACTTTTCTATATATAAG [CACACA_site6100] | 9.77 ± 0.15
46 | TAGAAACTATGTAATGCACACCAAAATAAAATTATT [CACACA_site8578] | 10.4 ± 0.33

Row | Sequence | gcPBM binding intensity (ln)
47 | TATATATATATTTTTTGTACATATTATATAATATAC [XGTACX_site5187] | 9.025 ± 0.064
48 | TATTAATGATAAGAATATTTTATATGATACATGCAT [CACACA_negctrl_site923] | 7.46 ± 0.68
49 | AATATAAAATAATGCACACATAAACAAAAAATCAAA [CACACA_site1371] | 10.9 ± 0.88
50 | GTCATCAAGTATTAAGTGCATTAAAAATAAAATATA | 11.3 ± 0.62
51 | AATATATAATATATATGTACTTATATATAAAAGATA [XGTACX_site7635] | 7.8 ± 0.21
52 | TAAATTTAGAAACACACACACATATATATATATATA [CACACA_site847] | 9.36 ± 0.38
53 | ATATAAGAATAAATAGTGCAAAATAAATGATTATTT | 10.7 ± 0.33
54 | TGAAAAAAAAAATGCACACGCATACAGATAATATGT [CACACA_site4526] | 8.62 ± 0.51
55 | TAATTAAATATTTCAGTGCATTATTTTATGATCCAT [GTGCAC_site9456] | 11.2 ± 0.76
56 | AAAGAAGGGAAACACACACACACACCCACAAAAAAA [CACACA_site3766] | 8.17 ± 0.21
57 | TTATAAATAAAAAGAGTGCAATTATAAATATATATA | 10.1 ± 0.23
58 | AATTATTGTGAAGGGAAAACAAAAAAGTTTATAATT [CACACA_negctrl_site1337] | 8.01 ± 0.72
59 | AAAAAAAAAAATATAACACACAAAAAATTGTATCGA [CACACA_site1144] | 7.53 ± 0.26
60 | TATATTTTTATGTGTGTGCACAAAATAACAAAATAT [GTGCAC_site9596] | 11.1 ± 0.35
61 | TTTATTTATGTGTGGGTGCATATACGTATGATGTAT | 11 ± 0.72
62 | ATTTTTTTTTTTTTATGTACATATAGGTGCAAATCA [XGTACX_site6748] | 11.3 ± 1
63 | ACAAATTGTTAAAGGTGTACAATACATATATAAGAA [XGTACX_site4906] | 8.46 ± 0.56
64 | AGACAAAATGTTTGAAGTACTTTTTATCAAATTAAA [XGTACX_site8885] | 7.66 ± 0.2
65 | CCCCCCGTGTTATATACACACATAATCAAATAAAAT [CACACA_site4111] | 10.9 ± 0.4
66 | ATATATTTATAATAGGTGCATATGTTTTATTTTTCC [GTGCAC_site9849] | 10.1 ± 0.5
67 | AAATATTTATAAATTGCACACAAATAATAACATTAT [CACACA_site8737] | 8.47 ± 0.099
68 | TTTTATTAAAACCACGCATGCAGAGGAAACGGTGAG [TGCATGCA_site1029] | 8.45 ± 0.64
69 | TTGTATTTCCTTAGGAGTACACATAAATAAGTAAAT [XGTACX_site6677] | 8.22 ± 0.092

Row | Sequence | gcPBM binding intensity (ln)
70 | TACTATTATAAATATGTGCACTTCAATAATATACTA | 10.4 ± 0.11
71 | AAAAAATTAACGAGTGCACACATATTTAGATAAAAT [CACACA_site8958] | 9.86 ± 0.18
72 | ATAGAACTATATTGCACACATAATATATATATATAT [CACACA_site3189] | 10.5 ± 0.52
73 | ATTTTTTTTTAATGCAATATATTTTGAAAATTTTAT [CACACA_negctrl_site753] | 8.62 ± 0.27
74 | ACTAATAATTTGTCGGTGCATAAAATTATTTTTATT [GTGCAC_site9840] | 10.8 ± 0.43
75 | TATAAATTAAAATGTGTGCACTAAATTGAAATAGAA | 11.5 ± 0.53
76 | TTTTTTTTTTTTTTTGCACACTTAAATTTGGTGGCT [CACACA_site5319] | 9.54 ± 0.16
77 | TACATTTCATTGTAATCATAAAAAATAAAGAAAAAA [XGTACX_negctrl_site542] | 7.58 ± 0.61
78 | TATATATTATATAAGAGTACATATAATTATAGTTTT [XGTACX_site5039] | 7.71 ± 0.52
79 | GTTAATATTTTTGGGGGTACTTAAAAAAAAAAAAAA [XGTACX_site1477] | 9.29 ± 0.26
80 | AAATTAAAGATAAAAGTGCAAAATTATAAATTTATT | 9.64 ± 0.071
81 | TAAATAAATAAAAATAGTACATAATTATTATTATTA [XGTACX_site4981] | 7.42 ± 0.22
82 | ATCGGTAATATTAACACACACATTTATTTATATTTA [CACACA_site6638] | 7.96 ± 0.58
83 | TATATATTAATCAAAGTGCAATAATAAAATAAAAGT [GTGCAC_site9490] | 10.8 ± 0.34
84 | GAAAAGCAGATAAATGTGCACATATATGTTTGTATA | 9.71 ± 0.43
85 | ACAAGTTTTTTTTTATCACACACAAAAAAAAAAATA [CACACA_site8377] | 7.9 ± 0.44
86 | ACCTTATAAAAAAAAAGTACATATATAAATAATAAA [XGTACX_site4338] | 8.29 ± 0.13
87 | AAAAAAAAATAATATTGTACACACATAAATTCTTTG [XGTACX_site4315] | 7.51 ± 0.47
88 | AGACAATATCTTATTTGTACATATGTATTCCTCATA [XGTACX_site5757] | 7.88 ± 0.63
89 | AAAAATGGAATTATCTGTACATATATAGTTTTTAAA [XGTACX_site5580] | 7.44 ± 0.33
90 | AAAAAAAAATATATTGCACACCTCTCAATAAAAAAA [CACACA_site172] | 10.3 ± 0.43
91 | AGGAAATTTTTTTTTTTTTTTTTTTTTTTTTTTTAC [TGCATGCA_negctrl_site170] | 7.5 ± 0.56
92 | ATATATTGCACTTTTTGTACATAATGAAAAATTTTT [XGTACX_site8223] | 11.5 ± 1
